Reference: article PMC5540273 (PLoS ONE, 2017)

Columns and labels:
Conditions in all cases: concentration: 1 μM, replicates: in singlicate; n = 1
[1] = system: T1, SNARK
T1 construct: gene NUAK2

[2] = system: SNRK
[3] = system: SRC
[4] = system: SRMS
[5] = system: SRPK1
[6] = system: SRPK2
[7] = system: SRPK3
[8] = system: STK16
[9] = system: STK33
[10] = system: STK35
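Note: KINOMEscan kinase panel screen.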

SMILES | %Inh [1] [%] | %Inh [2] [%] | %Inh [3] [%] | %Inh [4] [%] | %Inh [5] [%] | %Inh [6] [%] | %Inh [7] [%] | %Inh [8] [%] | %Inh [9] [%] | %Inh [10] [%]
O=C(Nc1n[nH]c2nc(-c3ccc(O)cc3)ccc12)C1CC1 [SB-710363] | 0 | 0 | 0 | 2 | 20 | 0 | 25 | 73 | 0 | 0
COC(=O)Nc1nc2cc(Oc3ccc(NC(=O)Nc4cc(C(F)(F)F)ccc4F)cn3)ccc2[nH]1.Cl.Cl [GW681170] | 14 | 0 | 29 | 0 | 25 | 8 | 0 | 17 | 55 | 0
COc1ccc(Nc2nccc(NCCNC(=O)c3cc4ccccc4s3)n2)cc1 [GSK1379896] | 0 | 2 | 9 | 0 | 32 | 0 | 3 | 13 | 0 | 0
Fc1ccc(-c2ncn(C3CCNCC3)c2-c2ccnc(Oc3ccc(-c4ccccc4)cc3)n2)cc1 [SB-245391] | 16 | 23 | 11 | 3 | 5 | 0 | 5 | 14 | 21 | 0
C[C@@H]1CC[C@@H](C(=O)Nc2ccccc2)CN1c1cc(-c2ccc3c(N)n[nH]c3c2)nc(N)n1 [GSK2286062] | 11 | 0 | 0 | 0 | 25 | 33 | 0 | 8 | 0 | 0
O=c1[nH]cc(-c2ccc(N3CCOCC3)cc2)c2sc(-c3cn[nH]c3)cc12 [GSK2276055] | 15 | 0 | 0 | 8 | 17 | 0 | 0 | 35 | 0 | 0
O=C(Nc1cccc(Oc2ccc3nc(NC(=O)C4CC4)cn3n2)c1)c1ccccc1C(F)(F)F | 0 | 0 | 5 | 0 | 59 | 14 | 48 | 17 | 0 | 3
Cl.Cl.NCC(C(=O)Nc1cc(Br)c(-c2ccnc3[nH]ccc23)s1)c1ccccc1 (centres unmarked) [GSK1269851] | 0 | 0 | 0 | 0 | 73 | 59 | 90.7 | 13 | 52 | 0
COc1cc(Nc2nccc(N3CCC(NC(=O)c4cc5ccccc5s4)C3)n2)cc(OC)c1OC (centres unmarked) [GSK1379760] | 20 | 0 | 21 | 8 | 61 | 0 | 22 | 10 | 0 | 9
Nc1ncc(-c2ccc3nccc(-c4ccncc4)c3c2)cc1S(=O)(=O)N1CCOCC1 [GSK1627798] | 8 | 0 | 0 | 0 | 0 | 0 | 4 | 22 | 0 | 0
COc1cc(Nc2nccc(-c3c(-c4cccc(NC(=O)c5c(F)cccc5F)c4)nn4ncccc34)n2)cc(OC)c1OC [GSK327238] | 95.2 | 0 | 99.9 | 98.5 | 38 | 0 | 0 | 67 | 22 | 96.9
CCc1ccc(-c2ccc3c(c2)-c2c(cnn2C)S(=O)(=O)N3C)cc1 | 8 | 0 | 0 | 0 | 0 | 0 | 18 | 0 | 0 | 2
COc1cccc(NC(=O)NC2CCN(c3ccnc(Nc4cc(OC)c(OC)c(OC)c4)n3)C2)c1 (centres unmarked) [GSK1379763] | 33 | 0 | 10 | 0 | 61 | 0 | 0 | 77 | 0 | 3
COc1cccc(C(=O)Nc2cccc(Oc3ccc4nc(NC(=O)C5CC5)cn4n3)c2)c1 | 5 | 8 | 94.1 | 20 | 40 | 29 | 0 | 0 | 10 | 0
O=C(Nc1cccc(-c2nn3ccccc3c2-c2ccnc(Nc3cccc(F)c3)n2)c1)c1c(F)ccc(F)c1Cl [GSK357952] | 4 | 17 | 45 | 28 | 45 | 0 | 0 | 0 | 10 | 27
c1ccc(-c2cnc3nccnn23)cc1 [AH20685] | 0 | 0 | 0 | 0 | 20 | 0 | 0 | 0 | 0 | 0

SMILES | %Inh [1] [%] | %Inh [2] [%] | %Inh [3] [%] | %Inh [4] [%] | %Inh [5] [%] | %Inh [6] [%] | %Inh [7] [%] | %Inh [8] [%] | %Inh [9] [%] | %Inh [10] [%]
Cn1cc(-c2ccc3c(c2)CCN3C(=O)Cc2cccc(F)c2)c2c(N)ncnc21 [GSK2603358] | 10 | 0 | 4 | 0 | 0 | 0 | 9 | 13 | 0 | 0
CCn1c(-c2nonc2N)nc2c(C#CC(C)(C)O)ncc(OCCCCN)c21.O=C(O)C(F)(F)F.O=C(O)C(F)(F)F [GSK507274] | 94.7 | 19 | 0 | 0 | 0 | 42 | 18 | 0 | 0 | 0
Cn1cc(-c2[nH]c3cc(NC(=O)[C@H](N)C4CCCCC4)cc4c3c2C=NNC4=O)cn1 | 97.9 | 1 | 98.3 | 75 | 99 | 77 | 82 | 66 | 37 | 53
COc1cccc(-c2ccc3c(NC(=O)C4CC4)n[nH]c3n2)c1 [SB-710903] | 0 | 0 | 0 | 0 | 10 | 50 | 0 | 26 | 0 | 0
CC(C)c1nc(-c2cccc(NS(=O)(=O)c3c(F)cccc3F)c2F)c(-c2ccnc(Nc3ccc(N4CCOCC4)nc3)n2)s1 [GSK2008607] | 29 | 0 | 100 | 99.5 | 38 | 0 | 0 | 46 | 83 | 36
O=C(Nc1n[nH]c2cc(-c3ccoc3)ccc12)C1CC1 [SB-738481] | 25 | 0 | 0 | 19 | 48 | 0 | 37 | 21 | 0 | 5
CSc1cccc2c(-c3ccncn3)c(-c3ccc(F)cc3)nn12 [GW514786] | 0 | 0 | 1 | 0 | 0 | 0 | 100 | 3 | 0 | 0
Nc1n[nH]c2cnc(-c3ccccc3)cc12 [SB-642124] | 60 | 0 | 0 | 0 | 22 | 3 | 24 | 45 | 31 | 0
CN1CCN(Cc2cccc(-c3ccc4c(Nc5ccc(Oc6ccccc6)cc5)ccnc4c3)c2)CC1 [GW578342] | 0 | 0 | 34 | 97.1 | 69 | 20 | 0 | 2 | 13 | 70
COC(=O)Nc1nc2ccc(Oc3ccc(NC(=O)Nc4cc(C(F)(F)F)ccc4F)cc3)cc2n1C.Cl [GW692089] | 17 | 0 | 0 | 0 | 26 | 57 | 5 | 0 | 30 | 0
Cc1ccc(S(=O)(=O)Nc2ccc(Nc3nccc(Nc4cccc5[nH]ncc45)n3)cc2)cc1 [GSK581271] | 0 | 0 | 64 | 0 | 51 | 5 | 9 | 43 | 0 | 55
CC(=O)Nc1nc2cnc(Nc3cc(NC(=O)c4cccc(C5(C#N)CC5)c4Cl)ccc3C)nc2s1 | 0 | 0 | 45 | 0 | 39 | 5 | 0 | 11 | 0 | 0
CC(=O)N1CCN(c2ccc(Nc3nccc(-c4sc(C(C)C)nc4-c4cccc(NS(=O)(=O)c5cccc(Cl)c5)c4)n3)cn2)CC1 [GSK1660437] | 17 | 0 | 85 | 98.3 | 44 | 0 | 44 | 0 | 34 | 0
COc1ccc(-c2coc3ccc(-c4nnc(SCc5ccc(OC)c(C(F)(F)F)c5)o4)cc23)cc1 | 35 | 21 | 4 | 0 | 8 | 0 | 0 | 17 | 7 | 0
Cc1ccc(C)c(NC(=O)NC2CCN(c3ccnc(Nc4ccc(F)cc4)n3)C2)c1 (centres unmarked) [GSK1379720] | 0 | 0 | 0 | 0 | 24 | 49 | 0 | 0 | 0 | 0
c1ccc(Oc2ccc(Nc3ccnc4cc(-c5ccc(CNCCN6CCOCC6)o5)ccc34)cc2)nc1 [GW567145] | 6 | 0 | 22 | 87 | 0 | 58 | 0 | 2 | 21 | 48
